A short description of assay [1]: blockers of polyQ-driven CASP3 activation – cell-based (AID 1583). As to conditions: polyglutamine-induced caspase-3 activation, cell assay; stronger effect = higher value;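 tested at 10 µM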.
A short description of assay [2]: yeast 75Q aggregation reduction – 75Q-TubU reporter (AID 1593). The conditions noted are these: Yeast 75Q polyglutamine aggregation reporter.
Assay [3] is described as follows: restoration of touch response, mutant HTT neurons – whole organism, C. elegans mechanosensory neurons, N-terminal huntingtin (AID 1599). As to conditions: C. elegans polyQ-huntingtin mechanosensory neurons, stronger effect = higher value.
The nature of assay [4]: blockers of cytochrome c efflux from mitochondria – biochemical, purified mitochondria (AID 1603).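 Note: mouse liver mitochondria challenged with calcium chloride; signal normalized to the plate average as 100%.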 The conditions noted are these: stronger effect = lower value.
Assay [5] in a line: polyglutamine aggregate formation blockers (AID 1604). As to conditions: polyglutamine-induced protein aggregation inhibition assay; stronger effect = higher value; tested at 2.5 µM.
Assay [6] can be described thus: glutamate transport activators, MN-1 cells, MN-1 cell line (AID 1612).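 Note: tested at 1 µM final; 0% = mean of DMSO vehicle wells on each plate; positive means more glutamate uptake than control and negative means less.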 The conditions noted are these: MN-1 motor neuron cells, stronger effect = higher value.
Assay [7] is described as follows: 75Q-TubH aggregate inhibition, S. cerevisiae, yeast (AID 1616). The conditions noted are these: S. cerevisiae 75Q-TubH polyglutamine aggregation suppression; stronger effect = higher value.
Assay [8] in a line: P. berghei load reduction in hepatocytes – cell-based, HepG2, luciferase luminescence, HepG2 viability, primary screen (AID 624349; in the data active = parasite load remaining mostly below about 12%, no sharp cut-off; inactive = mostly above about 10%;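 note: 100% = mean of DMSO negative control wells on the same plate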). As to conditions: P. berghei liver stage in HepG2, luciferase luminescence, concentration not given here; parasite load remaining: stronger effect = lower value; viability: measured here: HepG2 viability without parasites.
Assay [9] concerns the target 6-phosphogluconate dehydrogenase, decarboxylating (Homo sapiens) (UniProt P52209). The assay is described as follows: inhibition of human phosphogluconate dehydrogenase – biochemical, recombinant enzyme, NADPH absorbance, primary screen (AID 1159550;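 active = at least 20% inhibition of 6-phosphogluconate dehydrogenase activity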). The conditions noted are these: recombinant 6PGD, NADPH absorbance 341 nm; at 10 µM; stronger effect = higher value.
Assay [10] can be described thus: EMT-state selective cytotoxicity in co-culture – imaging, PC-3E GFP, TEM4-18 mCherry, primary screen (AID 1345086;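 active = compounds killing one labelled cell type while sparing the other, by normalised counts and ratio limits, not self-fluorescent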;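 for all read-outs here: cells exposed to compound for 72 h before imaging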;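 for red/green cell ratio (normalised): normalised mesenchymal count divided by normalised epithelial count so high means epithelial killing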). The conditions noted are these: PC-3E GFP / TEM4-18 mCherry co-culture, imaging cell counts, at 1 µM; for red/green cell ratio (normalised): actives lie on both sides, counts scaled to control wells, 1 = unselective.
A short description of assay [11]: viability loss with induced miR-34 in A549 – imaging, A549 dox-inducible miR-34, nuclei and caspase counts, primary screen (AID 1347080). The conditions noted are these: A549 miR-34 inducible, Hoechst nuclei count, 48 h.
Assay [12] in a line: MELAS cybrid and Rieske KO viability enhancers – cell-based, MELAS cybrids, Rieske KO mouse fibroblasts, CellTiter-Glo, primary screen (AID 1508586;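 active = mean z-score across replicates of 1.96 or higher in either the MELAS or the Rieske mutant cell line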;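 note: z relative to plate mean and SD of compound and empty wells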). The conditions noted are these: low glucose. (ATP-based viability assays read luminescence as a measure of living cells.)
Assay [13] can be described thus: galactose survival enhancers in mitochondrial complex I cybrids – cell-based, galactose medium, ATP luminescence, primary screen (AID 1645843;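 active = z-score of at least 1.8 in each of two replicates, scored against plate mean and spread of sample wells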;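 note: positive z means more ATP and so rescue of galactose-driven cybrid death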). As to conditions: complex I mutant cybrid cells, 72 h, stronger effect = higher value.
The nature of assay [14]: GFP-Q80 aggregate reduction, neuronal-like cells, cell-based, NGF-treated PC12, GFPQ80 (AID 1614).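 Note: lower means fewer inclusions and 0 means no inclusions at all.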 As to conditions: PC12 NGF-treated GFP-polyQ80 inclusion reduction.
Assay [15] can be described thus: compounds altering circadian rhythm period length – cell-based, LOPAC library, luminescence reporter (AID 2774; call rule not given here;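 note: values are relative to mean of DMSO wells on each plate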). The conditions noted are these: circadian reporter cells, at 7 µM, actives lie on both sides.
Assay [16] concerns Hepatitis C virus NS3 helicase. The assay is described as follows: blockers of NS3h binding to ssDNA – biochemical, fluorescence polarization, LOPAC1280 library, primary screen (AID 687035; in the data active = inhibition above about 37%). The conditions noted are these: Purified HCV NS3 helicase, Cy5-dT15 ssDNA binding fluorescence polarization; stronger effect = higher value; concentration not given here. Background: Fluorescence polarisation rises when a labelled molecule tumbles more slowly, as on binding a larger partner.

Assay [17] in a line: blockers of cellular phospholipid synthesis – cell-based, LOPAC library, screen 4, primary screen (AID 1347384; call rule not given here). As to conditions: animal cells, phospholipid biosynthesis inhibition screen; at 10 µM.
For assay [18], the target named is Mitogen-activated protein kinase 7 (Homo sapiens) (UniProt Q13164). In words: Gal4-ERK5 driven luciferase induction – cell-based, HTS, primary screen (AID 1508626;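 active = luciferase signal above three times the same-plate solvent-only control wells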;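 note: luciferase driven by Gal4-ERK5 fusion binding five Gal4 sites before minimal TATA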). As to conditions: HeLa Gal4-ERK5 transactivation, 18 h, at 5 µM, stronger effect = higher value.
Mitogen-activated protein kinase 7 (Homo sapiens), sequence (Q13164 whole entry, looked up, the tested form may be a part): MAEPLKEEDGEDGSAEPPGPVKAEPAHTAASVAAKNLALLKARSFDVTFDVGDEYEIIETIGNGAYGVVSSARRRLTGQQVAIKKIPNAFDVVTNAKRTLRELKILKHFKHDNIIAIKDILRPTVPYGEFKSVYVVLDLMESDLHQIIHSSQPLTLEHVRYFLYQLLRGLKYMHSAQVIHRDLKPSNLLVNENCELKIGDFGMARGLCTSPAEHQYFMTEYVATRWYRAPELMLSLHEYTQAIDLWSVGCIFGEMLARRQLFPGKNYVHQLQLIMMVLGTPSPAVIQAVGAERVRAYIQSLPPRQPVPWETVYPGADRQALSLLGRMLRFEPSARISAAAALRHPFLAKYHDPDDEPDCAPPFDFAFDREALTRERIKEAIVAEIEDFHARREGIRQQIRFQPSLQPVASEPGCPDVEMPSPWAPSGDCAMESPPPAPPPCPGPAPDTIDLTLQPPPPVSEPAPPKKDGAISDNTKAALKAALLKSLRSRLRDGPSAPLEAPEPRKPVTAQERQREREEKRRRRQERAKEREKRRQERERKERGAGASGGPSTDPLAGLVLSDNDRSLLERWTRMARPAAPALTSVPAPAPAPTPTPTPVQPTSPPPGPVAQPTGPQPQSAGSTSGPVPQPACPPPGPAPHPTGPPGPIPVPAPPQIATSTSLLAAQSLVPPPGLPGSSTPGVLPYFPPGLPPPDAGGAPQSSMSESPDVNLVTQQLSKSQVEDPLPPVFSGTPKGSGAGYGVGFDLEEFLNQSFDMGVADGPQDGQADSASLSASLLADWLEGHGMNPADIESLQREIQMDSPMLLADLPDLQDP
Assay [19] concerns the target NAD(+) hydrolase SARM1 (Homo sapiens) (UniProt Q6SZW1). The assay is described as follows: blocking NAD cleavage by SARM1 SAM-TIR – cell lysate, NAD-Glo luminescence (AID 1508614;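 active = compound whose remaining NAD level is above about 45 nM, limit read from the data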;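 note: higher remaining NAD means stronger inhibition of SARM1 NADase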). As to conditions: SAM-TIR HEK293T lysate NADase, at 1 µM, stronger effect = higher value.
[20] abbreviates: measured here: epithelial PC-3E GFP cell survival.
Where [21] appears, read: measured here: mesenchymal TEM4-18 mCherry cell survival.
Setting [22] is: stronger effect = lower value, cell number ratio, induced over uninduced.
The mark [23] stands for this setting: measured here: relative caspase fold change +Dox/-Dox.
[24] abbreviates: measured here: total cells with miR-34 induction, stronger effect = lower value.
[25] abbreviates: measured here: total cells without miR-34 induction.
Setting [26] is: MELAS cybrid survival, CellTiter-Glo 48 h, stronger effect = higher value.
Where [27] appears, read: Rieske KO mouse fibroblast survival, CellTiter-Glo 72 h.

Values joined by “and” are separate entries in the source; they are usually repeats but may differ in a detail not shown here. Identical values can stand only once. For part of these data: Results with a measured potency or affinity are listed apart. Active and inactive are the calls of the source.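 Rule for the calls, unless noted: active = compounds whose cell count with miR-34 switched on is under 0.7 times the count with it off; inactive = the rest.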

6-phosphogluconate dehydrogenase, decarboxylating (Homo sapiens), sequence (P52209 whole entry, looked up): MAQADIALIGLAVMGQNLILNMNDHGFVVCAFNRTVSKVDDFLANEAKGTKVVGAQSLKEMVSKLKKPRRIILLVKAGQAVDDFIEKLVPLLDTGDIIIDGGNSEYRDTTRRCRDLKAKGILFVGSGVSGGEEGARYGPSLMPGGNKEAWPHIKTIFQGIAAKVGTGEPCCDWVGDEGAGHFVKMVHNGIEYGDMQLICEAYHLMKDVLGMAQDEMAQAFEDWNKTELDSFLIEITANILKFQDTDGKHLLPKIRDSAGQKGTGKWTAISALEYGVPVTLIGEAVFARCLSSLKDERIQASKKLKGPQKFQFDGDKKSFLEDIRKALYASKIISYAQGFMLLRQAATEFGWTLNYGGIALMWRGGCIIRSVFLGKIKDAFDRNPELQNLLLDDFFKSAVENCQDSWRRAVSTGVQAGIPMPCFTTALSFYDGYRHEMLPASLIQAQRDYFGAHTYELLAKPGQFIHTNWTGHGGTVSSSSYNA
NAD(+) hydrolase SARM1 (Homo sapiens), sequence (Q6SZW1 whole entry, looked up): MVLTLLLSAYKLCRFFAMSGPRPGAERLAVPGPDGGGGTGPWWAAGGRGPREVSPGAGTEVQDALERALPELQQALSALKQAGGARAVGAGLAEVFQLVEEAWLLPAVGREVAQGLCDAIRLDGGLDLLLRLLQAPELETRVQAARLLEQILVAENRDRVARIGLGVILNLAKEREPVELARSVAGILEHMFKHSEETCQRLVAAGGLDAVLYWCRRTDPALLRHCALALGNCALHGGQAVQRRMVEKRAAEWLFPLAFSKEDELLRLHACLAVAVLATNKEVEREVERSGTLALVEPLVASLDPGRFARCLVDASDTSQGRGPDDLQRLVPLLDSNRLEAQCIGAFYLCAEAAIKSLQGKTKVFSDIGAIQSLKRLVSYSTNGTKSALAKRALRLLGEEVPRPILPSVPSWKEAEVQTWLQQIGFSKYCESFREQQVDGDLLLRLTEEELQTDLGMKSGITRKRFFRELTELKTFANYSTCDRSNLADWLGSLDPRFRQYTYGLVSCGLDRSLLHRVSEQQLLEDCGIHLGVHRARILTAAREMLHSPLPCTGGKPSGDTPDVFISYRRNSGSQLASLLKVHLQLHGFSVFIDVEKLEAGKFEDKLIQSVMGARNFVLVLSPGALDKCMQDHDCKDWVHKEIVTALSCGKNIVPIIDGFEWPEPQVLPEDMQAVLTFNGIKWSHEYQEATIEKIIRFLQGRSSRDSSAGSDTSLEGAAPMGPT

Usually inhibition stands for the change of the read-out against control, counted positive when it falls. A word on the viability: it is a read-out of living cells in per cent, often relative to untreated cells. For `CC(=O)N1CCN(c2ccc(OCC3CO[C@](Cn4ccnc4)(c4ccc(Cl)cc4Cl)O3)cc2)CC1` (some centres not stated), the inhibition in [1] is -4.16%; in [9], -8.94% (inactive). This molecule had a score in [2] of 0.15. This molecule also registered a rescue above control in [3] of 0.92. Besides, the cytochrome c release ratio in assay [4] was 1.8. The inhibition of aggregation in [5] was 88.5%. The glutamate uptake change in assay [6] is -8.61%. In [7], this molecule returned an aggregation suppression score of 0.126. Besides, in assay [8], the parasite load remaining was 15.3% (inactive) and 4.75% (inactive). For the same molecule, the viability in assay [8] was 65.5% and 60%. Further, the red/green cell ratio (normalised) in assay [10] was 0.9 (inactive). Moreover, the normalised cell number was 0.95 in assay [10] (setting [20]) and 0.85 in assay [10] (setting [21]). For the same molecule, the fold change in assay [11] (setting [22]) is 1 (inactive) and 1.02 (inactive) and 0.954 (inactive); in assay [11] (setting [23]), 2.72 and 0.263 and 1.79. Also, the cell count was 7410 and 7100 and 8230 in [11] (setting [24]); 7380 and 6960 and 8630 in assay [11] (setting [25]). Moreover, the z-score is -0.501 (inactive) in [12] (setting [26]), -0.0671 in [12] (setting [27]) and -0.8 (inactive) in [13].
As for `Cn1c(=O)c2[nH]c(C3CCCC3)nc2n(C)c1=O`, the results for the inhibition in [1], in assay [16] and in assay [9] were 24.6%, -1% (inactive) and -7.2% (inactive), respectively. This molecule also returned a score in assay [2] of 1.3. The rescue above control in [3] was found to be 12.7. The cytochrome c release ratio in assay [4] was determined as 0.91. Also, the inhibition of aggregation in [5] is -13.7%. Further, the glutamate uptake change in [6] was 10.7%. The molecule further displayed an inclusion score in assay [14] of 1.5. Further, the aggregation suppression score in assay [7] stood at 1.14. Besides, the period change in assay [15] was 0.02 h (inactive). In assay [10], the red/green cell ratio (normalised) was 0.82 (inactive). Further, the values for the normalised cell number in assay [10] (setting [20]) and in assay [10] (setting [21]) were 1.23 and 1.01, respectively. For the same molecule, the fold change is 0.947 (inactive) in [11] (setting [22]) and 1.51 in [11] (setting [23]). The cell count in [11] (setting [24]) turned out to be 9200; in assay [11] (setting [25]), 9710. For the same molecule, the molecule was called inactive in [17]. Further, the luciferase signal in [18] is 44 AU (inactive). In addition, the z-score in [13] was 0.92 (inactive).
For `COc1ccc(-c2cc(=O)c3c(OC)c(OC)c(OC)c(OC)c3o2)cc1`, the inhibition in assay [9] was -8.06% (inactive). The red/green cell ratio (normalised) in [10] was 1.11 (inactive). Further, the normalised cell number in [10] (setting [20]) was found to be 1.14; in assay [10] (setting [21]), 1.26. In addition, the fold change in [11] (setting [22]) was 0.921 (inactive); in [11] (setting [23]), 0.924. Moreover, the cell count amounted to 6760 in [11] (setting [24]) and 7340 in [11] (setting [25]). In addition, the z-score in assay [12] (setting [26]) is -0.525 (inactive); in [12] (setting [27]) it was 0.0182. The luciferase signal in assay [18] was 100 AU (inactive).
Regarding `COc1cc(S(C)=O)ccc1-c1nc2ncccc2[nH]1` (configuration not stated), the inhibition is 23% in assay [1] and 14% (inactive) in assay [9]. In assay [2], this molecule yielded a score of 1.52. This molecule showed a rescue above control in assay [3] of 8.66. In addition, the cytochrome c release ratio in assay [4] was determined as 0.94. Further, the inhibition of aggregation in assay [5] came out at 3.24%. For the same molecule, the glutamate uptake change in assay [6] came out at 3.5%. The same molecule came in with an inclusion score in [14] of 2. Also, the aggregation suppression score in assay [7] is 1.25. The parasite load remaining in assay [8] is 107% (inactive). Moreover, in assay [8], the viability was determined as 101%. Also, the red/green cell ratio (normalised) in assay [10] is 1.07 (inactive). Further, the normalised cell number in assay [10] (setting [20]) amounted to 0.84; in assay [10] (setting [21]), 0.9. In addition, the fold change was 0.851 (inactive) in [11] (setting [22]) and 1.41 in assay [11] (setting [23]). The values for the cell count in [11] (setting [24]) and in assay [11] (setting [25]) were 7350 and 8630, respectively. The z-score in [12] (setting [26]) was -0.22 (inactive); in assay [12] (setting [27]), 0.17. For the same molecule, in assay [18], the luciferase signal is 48 AU (inactive).
On to `Nc1nc(/C(=C/CC(=O)O)C(=O)N[C@@H]2C(=O)N3C(C(=O)O)=CCS[C@H]23)cs1`, for which the parasite load remaining in [8] was 145% (inactive) and 53% (inactive). Further, the viability in assay [8] was 95.5% and 96.5%. Besides, in [9], the inhibition is -3.19% (inactive). Besides, the red/green cell ratio (normalised) in assay [10] was 1.05 (inactive). Moreover, the normalised cell number in [10] (setting [20]) is 0.96; in [10] (setting [21]), 1. Further, the fold change in [11] (setting [22]) is 0.926 (inactive); in assay [11] (setting [23]), 1.29. The cell count is 12000 in assay [11] (setting [24]) and 13000 in assay [11] (setting [25]). The z-score in assay [12] (setting [26]) was -0.448 (inactive); in assay [12] (setting [27]), -1.4. The remaining NAD in [19] was 10 nM (inactive). Besides, in [18], the luciferase signal is 40 AU (inactive).
